Several values for one entry are separate records, joined by “and”; a condition that tells them apart may be missing. Equal values may be shown once. The panel holds about 83,000 compounds, 20% with a hit somewhere; the sample as a whole holds those more often.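 Step 1: grow cells in 96-well plates. Step 2: add test compound at a single concentration. Step 3: incubate 48 h. Step 4: record percent growth.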 Activity calls are given as the source filed them. Rule for the calls: active = growth percent below 10; inactive = the rest.
Tests used:
Test in all cases: NCI-60 one-dose screen, 48 h (100 = growth as untreated, 0 = no growth, -100 = all killed)
NCI-H226 lung = conditions: 10 µM
NCI-H322M lung = conditions: 10 µM
HOP-62 NSCLC = conditions: 10 µM
NCI-H460 lung = conditions: 10 µM
A549/ATCC NSCLC = conditions: 10 µM
786-0 renal = conditions: 10 µM
COLO 205 colon = conditions: 10 µM
DU-145 prostate = conditions: 10 µM
SF-268 CNS = conditions: 10 µM
SF-295 CNS = conditions: 10 µM
SF-539 CNS = conditions: 10 µM
HT29 colon = conditions: 10 µM
SNB-75 CNS = conditions: 10 µM
SNB-19 CNS = conditions: 10 µM
U251 CNS = conditions: 10 µM
PC-3 prostate = conditions: 10 µM
EKVX NSCLC = conditions: 10 µM
UO-31 renal = conditions: 10 µM
ACHN renal = conditions: 10 µM
HL-60(TB) leukemia = conditions: 10 µM unless noted

Measured: growth

C/C=C/CC(C)C(O)[C@H](NC(=O)[C@@H]1CCCN1C(=O)C(C)(C)NC(=O)CCCCCCCCC)C(=O)NC(C)(C)C(=O)N[C@@H](CCC(N)=O)C(=O)N[C@H](CCC(N)=O)C(=O)NC(C)(C)C(=O)NC(C)(C)C(=O)N[C@@H](CCC(N)=O)C(=O)N[C@H](CC(C)C)C(=O)N[C@H](CO)CC(C)C (stereo partly specified)
17.1% (inactive) and -70% (active): NCI-H460 lung
20.7% (inactive) and -41.7% (active): HOP-62 NSCLC
39.9% (inactive) and -7.7% (active): NCI-H322M lung
24.6% (inactive) and -36.3% (active): NCI-H226 lung
14.2% (inactive) and -83.8% (active): 786-0 renal
active: COLO 205 colon -82.7% and -41.1% | DU-145 prostate -71% and -43.1% | SF-268 CNS -14.2% and -46.2% | SF-295 CNS -20.9% and -75.3% | SF-539 CNS -33.1% and -100% | HT29 colon 4.29% and 5.04% | SNB-75 CNS -15.2% and -83.2% | U251 CNS 0.668% and -89.7% | HL-60(TB) leukemia -52.1% and -47.2%
39.7% (inactive) and -38.5% (active): UO-31 renal
43.7% (inactive) and -32% (active): ACHN renal
14.5% (inactive) and -95.4% (active): SNB-19 CNS
15.8% (inactive) and -29.7% (active): PC-3 prostate
22.6% (inactive) and -41.8% (active): EKVX NSCLC
inactive: A549/ATCC NSCLC 49.3% and 26.3%

CN(CCF)/N=N/c1nc[nH]c1C(N)=O
inactive: NCI-H226 lung 47.6% | NCI-H322M lung 60% | HOP-62 NSCLC 26.5% | NCI-H460 lung 38.6% | A549/ATCC NSCLC 98.8% | 786-0 renal 41.8% | COLO 205 colon 39.1% | DU-145 prostate 24.6% | SF-268 CNS 36.8% | SF-295 CNS 19.9% | SF-539 CNS 38.5% | HT29 colon 42% | SNB-75 CNS 31.4% | SNB-19 CNS 98.8% | U251 CNS 90.9% | PC-3 prostate 55.1% | EKVX NSCLC 75.9% | UO-31 renal 21.1% | ACHN renal 36.6% | HL-60(TB) leukemia 21.6%

C=C1[C@@H](C)C2[C@H](Cc3ccccc3)NC(=O)[C@]23[C@H](OC(C)=O)/C=C/[C@@](C)(O)C(=O)[C@@H](C)C/C=C/[C@H]3[C@@H]1O (stereo partly specified)
active: HOP-62 NSCLC 9.38% | SNB-75 CNS -10.7% | UO-31 renal -14.6%
inactive: NCI-H226 lung 53.4% | NCI-H322M lung 87.9% | NCI-H460 lung 26.3% | A549/ATCC NSCLC 22.7% | 786-0 renal 28.8% | COLO 205 colon 35% | DU-145 prostate 48% | SF-268 CNS 34.5% | SF-295 CNS 51.4% | SF-539 CNS 24% | HT29 colon 11.8% | SNB-19 CNS 50.4% | U251 CNS 29.1% | PC-3 prostate 69.4% | EKVX NSCLC 50.5% | ACHN renal 41.9% | HL-60(TB) leukemia 31.7%

COC1[C@@H]2C[C@H]3C(C)(C)O[C@@](C/C=C(/C)C(=O)O)(C2=O)[C@]32Oc3c(CC=C(C)C)c4c(c(O)c3C(=O)[C@H]12)C=CC(C)(C)O4 (stereo partly specified)
inactive: NCI-H226 lung 23%
active: NCI-H322M lung -67% | HOP-62 NSCLC -24.8% | NCI-H460 lung -55.6% | A549/ATCC NSCLC -20.3% | 786-0 renal -50.8% | COLO 205 colon -72.1% | DU-145 prostate -97.2% | SF-268 CNS -45.5% | SF-295 CNS -55.2% | SF-539 CNS -23% | HT29 colon -33.3% | SNB-75 CNS -24.3% | SNB-19 CNS -69.5% | U251 CNS -91.1% | PC-3 prostate -18.4% | EKVX NSCLC -46.5% | UO-31 renal -69.6% | ACHN renal -71% | HL-60(TB) leukemia -29.8%

CC1=C2C(=O)[C@](C)(CO)C=C2C(=O)[C@](C)(O)C12CC2
active: NCI-H460 lung 5.34% | 786-0 renal 5.58% | COLO 205 colon -12.1% | DU-145 prostate 7.23% | SF-295 CNS 6.45% | SF-539 CNS 4.6% | HT29 colon 2.57% | U251 CNS 8.4% | UO-31 renal -20.7% | ACHN renal -21.9% | HL-60(TB) leukemia -21.6%
inactive: NCI-H226 lung 74.7% | NCI-H322M lung 61.6% | HOP-62 NSCLC 22% | A549/ATCC NSCLC 13.2% | SF-268 CNS 10.5% | SNB-75 CNS 38.9% | SNB-19 CNS 60.2% | PC-3 prostate 21.6% | EKVX NSCLC 64.7%

C/C=C/CC(C)C(O)[C@H](NC(=O)[C@@H]1CCCN1C(=O)C(C)(C)NC(=O)CCCCCCCCC)C(=O)N[C@@](C)(CC)C(=O)N[C@@H](CCC(N)=O)C(=O)N[C@H](CCC(N)=O)C(=O)NC(C)(C)C(=O)N[C@@](C)(CC)C(=O)N[C@@H](CCC(N)=O)C(=O)N[C@H](CC(C)C)C(=O)N[C@H](CO)CC(C)C (stereo partly specified)
105% (inactive) and -23.7% (active): NCI-H322M lung
101% (inactive) and -98% (active): SNB-19 CNS
104% (inactive) and -67.3% (active): HOP-62 NSCLC
104% (inactive) and -83.9% (active): SF-295 CNS
103% (inactive) and -72.3% (active): DU-145 prostate
100% (inactive) and -46.1% (active): HL-60(TB) leukemia
104% (inactive) and -52.9% (active): SF-268 CNS
99.5% (inactive) and -21.5% (active): NCI-H226 lung
103% (inactive) and -7.13% (active): ACHN renal
108% (inactive) and -81.9% (active): 786-0 renal
100% (inactive) and -100% (active): SF-539 CNS
106% (inactive) and -68.1% (active): EKVX NSCLC
96.1% (inactive) and -85.9% (active): SNB-75 CNS
107% (inactive) and -75.1% (active): U251 CNS
85.2% (inactive) and -84.9% (active): UO-31 renal
106% (inactive) and -77.3% (active): NCI-H460 lung
97.3% (inactive) and -48.8% (active): PC-3 prostate
inactive: A549/ATCC NSCLC 103% and 26.2% | HT29 colon 116% and 29.2%
104% (inactive) and -60.2% (active): COLO 205 colon

CC1=C2C(=C[C@@](C)(COC(=O)c3ccc(S(=O)(=O)F)cc3)[C@@H]2O)C(=O)[C@](C)(O)C12CC2
active: NCI-H226 lung -24.4% | NCI-H322M lung -5.82% | HOP-62 NSCLC -17.7% | NCI-H460 lung -33.3% | A549/ATCC NSCLC -11% | 786-0 renal -37.7% | COLO 205 colon -58.5% | DU-145 prostate -20.4% | SF-268 CNS -12% | SF-295 CNS -5.19% | SF-539 CNS -67.8% | HT29 colon -17.9% | SNB-75 CNS -51.6% | SNB-19 CNS 3.51% | U251 CNS 1.04% | PC-3 prostate -3.96% | EKVX NSCLC -4.53% | UO-31 renal -21.4% | ACHN renal 0.0222%

CC1=C[C@H]2O[C@@H]3C[C@H]4OC(=O)/C=C\C=C\[C@H]([C@@H](C)O)OCC[C@@H](C)[C@H](O)C(=O)OC[C@@]2(CC1)[C@]4(C)[C@]31CO1
active: NCI-H226 lung -50.5% | NCI-H322M lung -19.5% | HOP-62 NSCLC -34.5% | NCI-H460 lung -5.9% | A549/ATCC NSCLC -21.1% | 786-0 renal -43.3% | COLO 205 colon -57.8% | DU-145 prostate -18.4% | SF-268 CNS -0.597% | SF-295 CNS -38.8% | SF-539 CNS -36.5% | HT29 colon -27.8% | SNB-75 CNS -48.3% | SNB-19 CNS -14.3% | U251 CNS -20.4% | PC-3 prostate -22.9% | EKVX NSCLC -28.5% | UO-31 renal -33.6% | ACHN renal -13.6%

NCCN1CCN(c2nc(-c3ccccc3)nc3nc(-c4ccccc4)oc23)CC1
active: HL-60(TB) leukemia -5.94%

CN(C)c1ncc(/C=C2\SC(=S)N(Cc3ccccc3Cl)C2=O)s1
inactive: HL-60(TB) leukemia 94%

O=C(CSc1nc2ccccc2c(=O)n1-c1ccccc1)N/N=C/c1ccc(Oc2ccc(Br)cc2)cc1
inactive: HL-60(TB) leukemia 105%

N#Cc1c(-c2cccs2)cc(-c2cnccn2)nc1SCC(=O)N/N=C/c1ccccc1
inactive: HL-60(TB) leukemia 110%

COc1cccc(O)c1/C=C(/C)c1ccc2c(OC)cccc2[o+]1
inactive: HL-60(TB) leukemia 120%

O=S(=O)(NCCCNc1nccc(-c2[nH]c(-c3ccccc3)nc2-c2ccc(F)c(O)c2)n1)c1cccc2ccccc12
inactive: HL-60(TB) leukemia 59.4%

NS(=O)(=O)c1ccc(Nc2nc(Nc3ccccc3)nc(N3N=C(c4ccc(Cl)cc4)CC3c3ccc(Cl)cc3)n2)cc1 (stereo unspecified)
inactive: HL-60(TB) leukemia 25.6%

C=CCn1c(SCC(=O)c2ccccc2)nnc1-c1c[nH]c2ccccc12
inactive: HL-60(TB) leukemia 95.6%

O=C(NNc1nc2cc(F)cc(F)c2n2cccc12)c1ccncn1
active: HL-60(TB) leukemia -7.85%

CC(=C(c1ccc(OCCN(C)C)cc1)c1ccc(OCCN(C)C)cc1)c1ccc(Cl)cc1
active: HL-60(TB) leukemia -53.5%

Cc1nn(-c2ccccc2)c2ncnc(N/N=C/c3ccccc3O)c12
active: HL-60(TB) leukemia -7.88%

Cc1csc(/N=C(N)/N=C(\N)c2cccc(C#N)c2)n1
inactive: HL-60(TB) leukemia 70.8%

CCCCCc1ccc(S(=O)(=O)Nc2cccc(-c3csc(NC(=O)CNCCN(C)C)n3)c2)cc1
inactive: HL-60(TB) leukemia 63%

COC(=O)/C=C/c1c(C2(C)NC(=O)c3ccccc3N2)c(=O)oc2ccc(Cl)cc12 (stereo unspecified)
inactive: HL-60(TB) leukemia 109%

CC(=O)Nc1cc(N2CCOCC2)c2nc(NC(=O)c3[nH]c(C)c(Cl)c3Cl)sc2c1
inactive: HL-60(TB) leukemia 82.9%

CCOc1ccc(C(=O)Nc2ncc(Cc3ccc(F)cc3)s2)cc1
active: HL-60(TB) leukemia 1.55%

CCCn1cnc2c(c1=N)C(c1ccc(F)cc1)c1sc3c(C)cccc3c1O2 (stereo unspecified)
active: HL-60(TB) leukemia -30.2%

Cn1cc(-c2nn3cc(-c4ccncc4)nc3s2)c2cc(F)ccc21
active: HL-60(TB) leukemia -1.16%

— PubChem BioAssay (NCI)
